Activity calls are given as the source filed them. Rule for the calls: active = hit-call score of the fitted dose curve at least 0.9, where 1 is the maximum; inconclusive = response in the unintended direction; inactive = score below 0.9.
target: Estrogen receptor beta (Homo sapiens) (UniProt Q92731); assay: OT_ER_ERbERb_1440: Odyssey Thera (OT) 24-hour HEK293T Protein-Complementation Assay for Estrogen Receptor-beta/-beta Homodimer (AID 2283380);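 note: scored as signal increase over DMSO baseline for both agonists and antagonists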
Protocol: OT_ER_ERbERb_1440 is a cell-based assay that uses HEK293T, a human kidney cell line, with measurements taken at 24 hours after chemical dosing in a 384-well plate.OT_ER_ERbERb_1440 is one of one assay component(s) measured or calculated from the OT_ER_ERbERb_1440 assay. It is designed to make measurements of protein fragment complementation, a form of binding reporter, as detected with fluorescence intensity signals by Protein-fragment Complementation technology.Data from the assay component OT_ER_ERbERb_1440 was analyzed into 1 assay endpoint. This assay endpoint, OT_ER_ERbERb_1440, was analyzed in the positive analysis fitting direction relative to DMSO as the negative control and baseline of activity. Using a type of binding reporter, measures of receptor for gain-of-signal activity can be used to understand the binding at the pathway-level as they relate to the gene ESR2. Furthermore, this assay endpoint can be referred to as a primary readout, because the performed assay has only produced 1 assay endpoint. To generalize the intended target to other relatable targets, this assay endpoint is annotated to the nuclear receptor intended target family, where the subfamily is steroidal.
Protein-fragment complementation assay, or PCA, is a method for the identification and quantification of protein-protein interactions. In the PCA, the proteins of interest ("bait" and "prey") are each covalently linked to fragments of a third protein (e.g. DHFR, which acts as a "reporter"). Interaction between the bait and the prey proteins brings the fragments of the reporter protein in close proximity to allow them to form a functional reporter protein whose activity can be measured. The OT ER beta / ER beta assay is a homodimer PCA of the ligand binding domain (LBD; amino acids 310-547) of human ER beta stably expressed in HEK293T cells. […] Cells are fixed in 4 percent formaldehyde and stained with Draq5 (BioStatus) to identify cells prior to signal detection. Fluorescent signal in the basal state of the assay is very low and is primarily punctuate and cytoplasmic. Modulation of this assay is quantified as an increase in mean fluorescence intensity in the nucleus (for agonists) or in the nucleus and cytoplasm (antagonists) relative to vehicle controls, and can be quantified on a high content imaging device or a laser scanning cytometer. The latter instrument is favored for this assay because of the rapid mode of data acquisition, the ability to acquire data from the entire cell population in a well (as opposed to a fraction of the well on the high content devices) and the larger dynamic range typically achieved with this instrument. To assess sensitivity of the ER beta/ER beta LBD assay to ligand, cells were treated with the ER agonist 17- beta-estradiol (E2) in 10-point concentration- response format for 24 hours and monitored response on a laser scanning plate cytometer (Acumen eX3; TTP Lab Tech).

Sequence of Estrogen receptor beta (Homo sapiens) (Q92731 whole entry, looked up, the tested form may be a part): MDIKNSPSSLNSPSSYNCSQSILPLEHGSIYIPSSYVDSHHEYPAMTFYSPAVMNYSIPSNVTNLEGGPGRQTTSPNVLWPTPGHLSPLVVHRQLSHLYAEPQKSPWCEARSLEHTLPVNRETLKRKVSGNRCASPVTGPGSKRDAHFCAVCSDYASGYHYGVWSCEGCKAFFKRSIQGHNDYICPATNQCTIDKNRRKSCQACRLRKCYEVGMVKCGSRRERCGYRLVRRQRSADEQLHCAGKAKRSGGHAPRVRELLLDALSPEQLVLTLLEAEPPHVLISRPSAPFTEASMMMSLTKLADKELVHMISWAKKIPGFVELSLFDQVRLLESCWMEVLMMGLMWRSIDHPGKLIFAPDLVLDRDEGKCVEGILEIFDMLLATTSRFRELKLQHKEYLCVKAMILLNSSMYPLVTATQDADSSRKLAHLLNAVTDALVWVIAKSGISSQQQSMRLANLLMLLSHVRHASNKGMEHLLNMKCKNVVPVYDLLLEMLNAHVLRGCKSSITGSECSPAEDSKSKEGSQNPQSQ

| Compound | outcome | AC50 |
| --- | --- | --- |
| COc1cc(OC)nc(Oc2cccc(Oc3nc(OC)cc(OC)n3)c2C(=O)O)n1 | inactive |  |
| CC(=O)c1cc2c(cc1C)C(C)(C)C(C)CC2(C)C (stereo not given) |  | 12.5 µM (active) |
| O=C1Nc2ccc(Cl)cc2C(c2ccccc2)=NC1O (stereo not given) | inactive |  |
| Nc1ccc(Cl)c(Cl)c1 | inactive |  |
| O=C(NC(=O)c1c(F)cccc1F)Nc1ccc(Oc2ccc(C(F)(F)F)cc2Cl)cc1F | inactive |  |
| CCCCCCCCCCCCCCCC[N+](C)(C)C | inactive |  |
| C=CC(=O)OCC(CC)CCCC (stereo not given) | inactive |  |
| c1ccc(P(c2ccccc2)c2ccccc2)cc1 | inactive |  |
| CCOC(=O)NC(=S)Nc1ccccc1NC(=S)NC(=O)OCC | inactive |  |
| O=CNC(N1CCN(C(NC=O)C(Cl)(Cl)Cl)CC1)C(Cl)(Cl)Cl (stereo not given) | inactive |  |
| CC1(C)[C@H](C(=O)O[C@H](C#N)c2cccc(Oc3ccccc3)c2)[C@@H]1C=C(Br)Br | inactive |  |
| C=CCN(CC=C)C(=O)C(Cl)Cl | inactive |  |
| CC(Cc1ccc(C(C)(C)C)cc1)CN1C[C@@H](C)O[C@@H](C)C1 (stereo not given in full) | inactive |  |
| CC[N+](=O)[O-] | inactive |  |
| CCOP(=O)(OCC)OCC | inactive |  |
| Cc1ccc(C)c2ccccc12 | inactive |  |
| CCOP(O)OCC | inactive |  |
| O=S(=O)(O)OOS(=O)(=O)O | inactive |  |
| c1ccc2c(c1)CCCC2 | inactive |  |
| CC(C)[C@@H](C(=O)O[C@@H](C#N)c1cccc(Oc2ccccc2)c1)c1ccc(Cl)cc1 | inactive |  |

| Compound | outcome | AC50 |
| --- | --- | --- |
| CC(O)CN(CC(C)O)CC(C)O (stereo not given) | inactive |  |
| Nc1cc(Cl)cc(Cl)c1 | inactive |  |
| CN(C)N | inactive |  |
| O=C=Nc1ccccc1 | inactive |  |
| c1cc[n+]2c(c1)-c1cccc[n+]1CC2 | inactive |  |
| CCc1cccc(C)c1N(C(=O)CCl)[C@@H](C)COC | inactive |  |
| CCOP(=O)(OCC)Oc1ccc([N+](=O)[O-])cc1 | inactive |  |
| CCCC=NO | inactive |  |
| C=CC(=O)OCCO | inactive |  |
| O=[N+]([O-])c1ccc(Cl)cc1 | inactive |  |
| O=C(O)CCl | inactive |  |
| CC(=O)C=Cc1ccccc1 | inactive |  |
| O=P(O)(Oc1ccccc1)Oc1ccccc1 | inactive |  |
| CCC1CCC(=O)O1 (stereo not given) | inactive |  |
| O=C(CCl)c1ccccc1 | inactive |  |
| Cc1cc(C)c(C2=C(OC(=O)CC(C)(C)C)C3(CCCC3)OC2=O)c(C)c1 | inactive |  |
| CCC(=O)c1ccc(Cl)cc1 | inactive |  |
| CCOC(=O)C1OC1(C)c1ccccc1 (stereo not given) |  | 37.3 µM (active) |
| CC(C)(O)C#N | inactive |  |
| O=C(NCNC(=O)NC1C(=O)NC(=O)N1CO)NC1C(=O)NC(=O)N1CO (stereo not given) | inactive |  |
